Sampled rows, rich in hits. Any-hit rate of the full collection: about 4%.
aDG glyco act = alpha-DG glycosylation activation; activation, % at 10 µM; 0.22% of 360,000 active; AID 624168; Pro5-aDG cells, alpha-DG glycosylation AlphaScreen (IIH6); 0% Pro5, 100% B10-LARGE cell signal;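 active = activation of at least 8% versus controls, or a plate z-score of at least 8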;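 note: Pro5 are CHO cells carrying HIG-tagged alpha-DG that lacks glycosylation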
FAS TE block = blocks the thioesterase domain of human fatty acid synthase; recombinant FAS-TE, OMFH fluorogenic substrate, fluorescence endpoint; inhibition, % at 15 µM; 0.67% of 360,000 active; AID 602261;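 active = compounds whose normalised, plate-corrected inhibition of enzyme fluorescence in the single-dose primary screen is 50% or more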;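 note: 0% = DMSO with enzyme and 100% = substrate without enzyme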
ADAM10 inh = ADAM10 inhibition, QFRET primary screen; O14672; recombinant ADAM10, EDANS/DABCYL FRET peptide cleavage, 3 h; inhibition, % at 7 µM; 0.62% of 370,000 active; AID 720582;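 active = inhibition above a per-campaign cutoff equal to the mean of compounds falling between control-based bounds plus 3 SD, cut at about 20% in these data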;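 note: 0% = DMSO wells while the 100% control is not disclosed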
ADAM17 inh = ADAM17 inhibition, QFRET primary screen | P78536 | 0.83% of 370,000 active | recombinant ADAM17, EDANS/DABCYL FRET peptide cleavage | inhibition, % at 6.95 µM;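 active = inhibition above the mean of compounds lying between control limits plus 3 SD, set per campaign, cut at about 8.5% in these data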;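 note: 0% = DMSO-only wells as the low control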
Target sequence (P78536 215-824 limits assumed): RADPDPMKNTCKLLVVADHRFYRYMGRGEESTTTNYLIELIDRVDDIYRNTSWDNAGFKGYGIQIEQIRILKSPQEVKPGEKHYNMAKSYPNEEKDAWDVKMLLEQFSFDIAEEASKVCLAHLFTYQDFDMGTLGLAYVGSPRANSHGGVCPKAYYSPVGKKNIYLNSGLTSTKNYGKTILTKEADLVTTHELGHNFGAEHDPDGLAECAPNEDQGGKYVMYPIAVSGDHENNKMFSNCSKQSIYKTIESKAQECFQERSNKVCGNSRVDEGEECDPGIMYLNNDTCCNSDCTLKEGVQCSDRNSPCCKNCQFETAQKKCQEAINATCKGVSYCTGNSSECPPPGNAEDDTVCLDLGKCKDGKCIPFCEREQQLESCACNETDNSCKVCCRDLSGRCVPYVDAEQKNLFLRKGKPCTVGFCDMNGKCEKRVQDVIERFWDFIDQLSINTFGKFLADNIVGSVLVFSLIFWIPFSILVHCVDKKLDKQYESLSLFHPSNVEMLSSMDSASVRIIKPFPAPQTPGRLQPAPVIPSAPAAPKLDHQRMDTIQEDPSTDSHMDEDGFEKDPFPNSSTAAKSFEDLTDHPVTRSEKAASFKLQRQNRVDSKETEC
NR3A LBD binder = modulators (binders) of human NR3A ligand-binding domain | 2.5% of 340,000 active | Tm shift relative to glycine control, % at 25 µM | NR3A LBD differential scanning fluorimetry, Tm shift; 0% = protein alone, 100% = glycine-bound protein;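 active = melting temperature shift of at least 10% of the positive control shift, at one fixed dose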
ADAM10 confirm = human ADAM10 inhibition, confirmation; shares compounds with ADAM10 inh; inhibition, % at 6.95 µM; 1% of 2,100 active; ADAM10 QFRET peptide cleavage, EDANS fluorescence;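 active = inhibition above about 20% chosen separately for each screening run, limit read from the data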;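 note: 0% = DMSO wells and 100% = marimastat wells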
ADAM17 ctr = ADAM17 inhibition, counter-screen for ADAM10 exosite hits; 0.5% of 2,100 active; AID 743214; inhibition, % at 6.95 µM; shares compounds with ADAM10 inh; ADAM17 QFRET peptide cleavage, EDANS fluorescence;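 active = mean triplicate inhibition above the solvent-only control wells' mean plus 3 SD, cut at about 12% in these data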;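 note: 0% = DMSO wells and 100% = marimastat wells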
The depositor's hits bear a star; nt = not tested or not shown.

SMILES | aDG glyco act | FAS TE block | ADAM10 inh | ADAM17 inh | NR3A LBD binder | ADAM10 confirm | ADAM17 ctr
O=C(Nc1nc(-c2ccc(S(=O)(=O)N3CCCCCC3)cc2)cs1)c1cccs1 | 0.2 | 29.3 | -1.4 | -1.5 | 3.6 | nt | nt
CCSc1nnc2c(n1)OC(c1ccc(C(=O)O)cc1)N(C(C)=O)c1ccccc1-2 (stereo not given) | -0.1 | 1.7 | -4.3 | -0.4 | -3.1 | nt | nt
CC(C)C[C@@H](CN1CCC[C@@H]1CN1C(=S)NC[C@@H]1Cc1ccccc1)N1C[C@H](Cc2ccc(O)cc2)N(CC2CCCCC2)C1=S | 0.2 | -34.3 | -5.9 | 1.9 | nt | nt | nt
COc1ccc(-c2cc(C(F)(F)F)n3nc(C(=O)Nc4c(C)n(C)n(-c5ccccc5)c4=O)c(Cl)c3n2)cc1 | -0.1 | -5.5 | -3.7 | 0.2 | 2.6 | nt | nt
O=C(Nc1ccc2c(c1)N(Cc1ccccc1)C(=O)c1ccccc1S2)NC1CC1 | 0.1 | 13.6 | 21.3* | 6.8 | -1.6 | 3.6 | 1.0
COc1ccc(S(=O)(=O)NCC(=O)N(Cc2ccco2)C(C(=O)NC(C)(C)C)C(C)C)cc1 (stereo not given) | -0.1 | -2.0 | 20.4* | -0.2 | -2.0 | 1.2 | 0.4
Cc1ccc(C(=O)c2ccccc2C(=O)OCC(=O)Nc2cccc([N+](=O)[O-])c2)cc1 | 0.1 | 33.7 | 27.1* | 6.6 | -1.7 | 6.2 | 1.2
CCOc1ccc(/C=N/OCC(=O)Nc2ccc(OCc3ccccc3)cc2)cc1OC | -0.3 | 20.3 | 3.5 | -0.7 | -2.9 | nt | nt
CCCC(=O)Nc1cccc(NC(=O)c2ccc(C)c([N+](=O)[O-])c2)c1 | -0.2 | 14.9 | 8.7 | -4.9 | -18.8 | nt | nt
O=C(Nc1ccccc1)C1=C[C@H](c2ccc(C(F)(F)F)cc2)C[C@H](OCc2ccc(CO)cc2)O1 | nt | nt | 26.3* | 8.6* | 7.6 | 7.2 | 2.8
CC(=O)c1ccccc1-c1csc2ncnc(Sc3nnnn3C)c12 | 0.1 | -8.7 | 76.1* | -6.0 | 0.2 | 0.9 | 0.2
ClC1CCCCC1n1nnc2ccccc21 (stereo not given) | -0.1 | -1.1 | 6.6 | -0.9 | -2.5 | nt | nt
CCn1nc(C(=O)OCC(=O)c2ccc(F)cc2)c2ccccc2c1=O | 0.3 | -5.4 | -3.6 | -4.2 | -0.9 | nt | nt
O=C(Nc1ccccc1)Nc1nc(-c2ccc(Cl)cc2)cs1 | -0.3 | -12.0 | -8.6 | -3.8 | -7.9 | nt | nt
COc1ccc(C(=O)Nc2nc3ccccc3[nH]2)cc1OC | -0.2 | -9.1 | 6.6 | -1.7 | -1.3 | nt | nt
CC(C)Oc1ccc(Cl)cc1Nc1nc(NCCO)nc(N2CCCC2)n1 | 0.2 | 14.5 | 21.4* | 7.2 | -2.5 | 4.2 | 1.8
CC(Nc1nc(-c2ccc(F)cc2)cs1)c1nc2cc(Cl)c(N3CCCCC3)cc2n1CCCO (stereo not given) | 0.1 | 9.7 | 42.2* | 3.6 | 2.4 | 4.0 | 2.1
CC(=O)Nc1ccc(NC2=Nc3ccccc3N3C2=Nc2c(c(C)nn2-c2ccccc2)C3c2ccccc2)cc1 (stereo not given) | -0.9 | 46.0 | 3.9 | 0.7 | 8.0 | nt | nt
O=C(C(=Cc1ccc(O)cc1)c1ccccc1)c1ccccc1 | -0.1 | 24.1 | 29.7* | 8.0 | nt | 7.5 | 2.1
CC(=O)c1ccc(NC(=O)COC(=O)c2ccccc2N=Nc2ccc(N(C)C)cc2)cc1 | 2.2 | 24.7 | 21.6* | 7.8 | -18.4 | 1.4 | 1.3
Cc1ccc(NS(=O)(=O)c2ccc(NC(=O)C(C)Sc3ccc(Cl)cc3)cc2)c(C)c1 (stereo not given) | 3.0 | 36.5 | 27.2* | 8.2 | 13.4* | 9.2 | 3.6
O=C(CN1CCC(n2nnc3cc(C(F)(F)F)ccc32)CC1)NCc1cccs1 | 0.3 | -0.7 | 2.8 | 1.5 | 2.8 | nt | nt
CCc1ccc(NC(=O)c2cc(-c3ccco3)on2)cc1 | -0.1 | -2.8 | -10.2 | -4.2 | -10.0 | nt | nt
COc1ccc(CCNC(=O)Cc2cccs2)cc1 | -0.1 | -15.1 | 7.8 | -2.1 | -1.9 | nt | nt
COc1cc(O)c2c(=O)c3c(O)ccc(O)c3oc2c1 | 0.5 | -4.1 | 82.6* | 2.2 | -3.2 | 3.0 | 0.1
SMILES | aDG glyco act | FAS TE block | ADAM10 inh | ADAM17 inh | NR3A LBD binder | ADAM10 confirm | ADAM17 ctr
CC1(C)C2CC[C@]3(C)C(CC=C4[C@@H]5C[C@@](C)(CO)[C@@H](O)C[C@]5(C(=O)O)CC[C@]43C)[C@@]2(C)CC[C@@H]1O (stereo not given in full) | 0.0 | -1.9 | nt | nt | -0.5 | nt | nt
CN1C(=O)Cc2cc(S(=O)(=O)Nc3ccc(N4CCOCC4)cc3)ccc21 | -0.2 | 2.7 | 28.4* | 7.7 | 0.6 | -1.3 | 0.4
CC(C)n1nccc1N(Cc1ccc(Cl)cc1)S(=O)(=O)c1ccccc1 | -0.1 | 30.7 | 28.2* | 5.8 | -2.8 | 1.9 | 0.7
CN(CCCC1CCCC1)C(=O)c1cc(COc2ccc(F)cc2F)on1 | 0.5 | 36.6 | 21.8* | 1.4 | -17.2 | 5.3 | 2.0
CCCCOc1ccccc1C(=O)NNC(=S)NC(=O)c1ccccc1[N+](=O)[O-] | 0.4 | 2.5 | 26.9* | 8.5 | -5.2 | 6.7 | 1.6
O=C(Nc1ccccc1)c1ccc(-c2ccccc2Cl)o1 | 0.2 | 10.9 | 20.5* | 4.2 | -3.4 | 5.5 | 2.2
Cc1oc(-c2ccccc2)cc1C(=O)Nc1ccc(N(C)C)cc1 | -0.3 | 22.3 | 21.8* | 6.9 | 0.3 | 7.0 | 3.9
CCOc1cc(/C=C/c2ccc3cccc([N+](=O)[O-])c3n2)ccc1O | -0.1 | 11.5 | 21.8* | 6.8 | 24.7* | 7.0 | 1.2
O=C(O/N=C1\CCCc2ccccc21)c1cccs1 | 0.0 | 10.0 | -10.9 | 0.6 | 0.1 | nt | nt
Cn1c(=O)c2c(nc(N3CCCCC3)n2CC(O)COc2ccccc2)n(C)c1=O (stereo not given) | 0.0 | 1.8 | 20.6* | -0.1 | -1.2 | -0.6 | -0.2
Cc1ccc(N(CC(=O)Nc2ccc3c(c2)OCCO3)S(=O)(=O)c2c(C)n[nH]c2C)cc1 | 0.6 | -4.9 | 20.1* | 6.3 | 4.7 | 0.2 | 0.2
Cc1ccc(S(=O)(=O)Nc2nc3ccccc3nc2NCC2CCCO2)cc1 (stereo not given) | -0.2 | -3.6 | -205.5 | -78.7 | 2.1 | nt | nt
Cn1c(C(=O)O)cc2cc(Oc3ccccc3)ccc21 | 0.0 | 3.0 | -31.5 | -18.0 | -1.1 | nt | nt
COCCNC(=O)C1CCCN(C(=O)c2ccc(F)c(C)c2)CC1 (stereo not given) | -0.1 | -7.4 | -6.9 | 1.0 | nt | nt | nt
COc1ccc(-c2cn[nH]c2-c2ccc(OCc3ccccc3)cc2O)cc1 | 0.0 | -3.5 | 20.5* | 6.7 | 12.1* | 13.5 | 4.7
c1ccc(C(Cc2nc(-c3cccnc3)no2)c2ccccc2)cc1 | -0.2 | 14.8 | -1.2 | -0.3 | 1.0 | nt | nt

Compound activity as filed in PubChem.
